# A selection: hits, their analogues and other compounds. The true share with any hit is near 1.1%.
# MOR-DOR ag: agonists of human mu-delta opioid receptor heterodimerization; P35372+P41143; hit rate 0.3% among 340,000; cells, OPRM1-OPRD1 heterodimerization, luminescence; activation, % at 9.3 µM; AID 504326; in the data active means activation above about 18%;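 further: 0% = vehicle-treated cells and 100% = reference agonist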
# HTR5A ag: counter-screen for OPRM1-OPRD1 agonists: human HTR5A agonism. P47898. HTR5A agonist assay, luminescence, cell-based. hit rate 0.61% among 340,000. activation, % at 9.3 µM; in the data active means activation mostly above about 9.5%, no sharp cut-off; inactive means mostly below about 7.6%;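 further: 0% = cells with vehicle only and 100% = reference agonist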
# Target sequence (P47898 whole entry, looked up): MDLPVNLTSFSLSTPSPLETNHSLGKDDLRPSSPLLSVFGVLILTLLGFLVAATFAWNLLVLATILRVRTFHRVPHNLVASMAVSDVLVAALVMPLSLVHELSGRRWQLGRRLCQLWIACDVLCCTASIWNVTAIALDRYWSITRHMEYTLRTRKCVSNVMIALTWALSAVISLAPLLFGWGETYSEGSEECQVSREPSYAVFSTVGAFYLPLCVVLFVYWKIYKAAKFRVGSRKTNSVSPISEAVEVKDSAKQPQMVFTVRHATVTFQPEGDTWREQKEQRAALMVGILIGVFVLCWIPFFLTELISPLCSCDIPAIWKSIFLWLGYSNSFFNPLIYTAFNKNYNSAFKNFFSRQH
# Bfl-1 A1 inh: inhibitors of the anti-apoptotic protein A1, read as caspase activation. MEF A1-2A-BIM cells, Caspase-Glo 3/7 luminescence, 3 h; percent of clofoctol response, vehicle zero. hit rate 0.066% among 330,000. caspase activation, % (concentration not given with the values). AID 2462;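 active means over half of replicate activation scores above 10%, or exactly half above 10 with the replicate mean above 10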
# OPRM1-OPRD1 inv: mu-delta opioid heterodimer inverse agonism; P35372+P41143; cell-based MOR-DOR heterodimer luminescence; inhibition, % at 9.3 µM; hit rate 0.21% among 340,000; AID 504357; in the data active means inhibition above about 22%, passing the limit was not always enough;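 further: 0% = cells with DMSO and 100% = wells without cells with DMSO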
# HTR5A inv ctr: HTR5A inverse agonism, opioid heterodimer counter-screen; HTR5A cell line, luminescence; P47898; hit rate 0.083% among 340,000; AID 504634; inhibition, % at 9.3 µM; in the data active means inhibition mostly above about 23%, no sharp cut-off; inactive means mostly below about 18%;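 further: 0% = cells with DMSO and 100% = no-cell wells with DMSO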
# An asterisk follows results filed as active; / = no result given.
SMILES,MOR-DOR ag,HTR5A ag,Bfl-1 A1 inh,OPRM1-OPRD1 inv,HTR5A inv ctr
C/C(CC(=O)NCCN1CCOCC1)=N\NC(=O)c1ccncc1,-3,2,0,17,20
OCCNCc1cccc(-c2ccccc2)c1O,2,-1,/,-9,5
CC1CC(C)CN(CCCNC(=O)CN2C(=O)CSc3ccc(S(=O)(=O)N4CCOCC4)cc32)C1 (centres undefined),-3,12*,0,14,-33
C/C(=C\c1ccccc1)CN1CCN(c2cccc(Cl)c2)CC1,1,0,1,-5,1
CCn1c(SCC(=O)Nc2cc(C)on2)nc2sc3c(c2c1=O)CCCC3,26*,21*,-1,-151,-28
COc1ccc(S(=O)(=O)N(C)C)cc1NC(C)C(=O)Nc1cccc(C#N)c1 (centres undefined),-3,0,0,14,0
OC(CN1CCN(c2cccc(Cl)c2)CC1)c1ccccc1 (centres undefined),5,13*,0,-30,-49
O=C(CSC(=S)N1CCOCC1)c1cc2ccccc2oc1=O,-1,10.0*,0,5,-36
Nc1cccc(Nc2nc(OC(C(F)(F)F)C(F)(F)F)nc(OC(C(F)(F)F)C(F)(F)F)n2)c1,10,12*,-1,-56,-10
O=C(CC(Cc1ccccc1)C(=O)O)Nc1ccc(Cl)c(Cl)c1 (centres undefined),0,10.0*,-1,0,-37
CC(C)CC(=O)Nc1cc2nn(-c3ccccc3)nc2cc1Cl,0,9.1*,-1,2,10
Cc1cccc(NC(=O)CN2C(=O)N/C(=C/c3ccc(C)s3)C2=O)c1,23*,12*,-2,-145,-23
O=C(Cn1ncc(Cl)c(Cl)c1=O)NCC1CCCCC1,4,-2,10*,-23,-9
Cc1ccc(NC2=C/C(=N\S(=O)(=O)c3cccs3)c3ccccc3C2=O)c(C)c1,22*,-3,2,-112,8
COc1cc2c(cc1OC)C1(CCCC1)CNC2c1cccc([N+](=O)[O-])c1 (centres undefined),-7,-13,1,35*,38*
O=C(NCc1cccnc1)C(=O)Nc1ccc2c(c1)OCO2,-3,0,-1,15,-1
CCc1ccc(N2C(=O)C3CCCN3C2=S)cc1 (centres undefined),-2,0,0,10,-2
COc1cc(OC)cc(C(=O)N[C@H](C(=O)NCCc2ccc(S(N)(=O)=O)cc2)C(C)C)c1,0,-5,0,3,11
CC(=O)Nc1ccc(NC(=O)C(C)OC(=O)/C=C/c2cn(-c3ccccc3)nc2-c2cccnc2)cc1 (centres undefined),-2,-1,16*,11,-8
COc1ccc(NC(=O)NC2(C(=O)N3CCCCC3)CCCCC2)cc1,-1,-5,0,7,15
CCOC(=O)C(C)Oc1cccc2c(=O)n(CC(=O)Nc3ccc4c(c3)OCCO4)ccc12 (centres undefined),-1,1,1,4,4
CC(C)CC(=O)Nc1cccc2c1C(=O)N(c1ccccc1)C2=O,0,-4,1,1,11
COc1ccc(C2Nc3ccc4ccccc4c3-c3c2c(=O)oc2ccccc32)cc1 (centres undefined),5,12,8.7*,-29,-2
CCOC(=O)c1ccc2c(c1)N(Cc1ccccc1C)C(=O)c1ccccc1S2=O (centres undefined),-1,9.5*,-1,7,-32
c1ccc(C(c2c[nH]c3ccccc23)c2c[nH]c3ccccc23)nc1,2,32*,-1,-7,-76
SMILES,MOR-DOR ag,HTR5A ag,Bfl-1 A1 inh,OPRM1-OPRD1 inv,HTR5A inv ctr
CC1=C/C(=C(\c2cc(C)c(O)c(Br)c2)c2ccccc2S(=O)(=O)O)C=C(Br)C1=O,-5,-11,-1,28*,8
CCOC(=O)/C(C#N)=C/c1c(N2CCN(Cc3ccc4c(c3)OCO4)CC2)nc2c(C)cccn2c1=O,/,/,-1,/,/
CC(=O)Nc1ccc(NC(=O)COC(=O)c2ccc([N+](=O)[O-])o2)cc1,9,13*,2,-47,-48
Fc1ccc(C2c3cccn3CCN2C(=S)Nc2cccc(F)c2)cc1 (centres undefined),2,2,0,-9,-4
O=C(OCC(=O)N1CCOCC1)c1cc2ccccc2oc1=O,-4,-5,0,16,-6
CCOC(=O)c1ccc(NC(=O)c2cccc(S(=O)(=O)N3CCN(C(C)=O)CC3)c2)cc1,0,12*,-1,-1,-6
Cc1ccccc1NC(=O)COC(=O)/C=C/c1cn(-c2ccccc2)nc1-c1cccnc1,-1,7,1,3,-18
Cn1cc(C(c2ccccn2)c2cn(C)c3ccccc23)c2ccccc21,-2,-2,-1,8,-4
Cc1cc(N2CCN(c3ccccc3)CC2)nc(NCc2ccccc2)n1,-2,-3,-1,11,-4
O=C(NN1C(=O)c2ccccc2NC1c1ccc([N+](=O)[O-])o1)c1ccc(Br)cc1 (centres undefined),3,-3,0,-16,-34
COc1ccccc1-n1c(=S)[nH]c2c(sc(=S)n2-c2ccccc2)c1=O,0,-3,-2,-1,6
NC(=O)Nc1ccc(C(=O)OCC(=O)NC2CCCCC2)cc1,0,3,0,0,-8
CCOC(=O)c1[nH]c(C)c(C(=O)Nc2ccc(C)c(C)c2)c1C,-3,13*,-1,13,-37
CNC(=S)N1CCn2cccc2C1c1ccc(F)cc1 (centres undefined),0,8.0*,2,-1,-20
Cc1cccc(N(Cc2ccccc2)C(=O)CCl)c1,67*,65*,/,-368,-181
CC(C)c1ccc(NC(=O)CSc2ncccc2C(=O)Oc2cccc([N+](=O)[O-])c2)cc1,1,-2,0,-3,7
CCOC(=O)C1CCCN(c2oc(-c3ccc(OC)cc3)nc2C#N)C1 (centres undefined),1,0,-1,-3,6
COc1ccc(-c2cc3nc(-c4ccccc4)cc(N4CCCC(O)C4)n3n2)cc1 (centres undefined),-4,-1,2,18,-12
CCOC(=O)c1c(C)oc2c1c(CN1CCN(C(=O)OCC)CC1)c(O)c1ccccc12,9,12,20*,-54,-32
Cc1cccc(NC(=O)CN2C(=O)N/C(=C/c3cc(C)n(C(C)C)c3C)C2=O)c1,-1,8,0,4,-7
CCN(CC)C(=O)[C@H]1C[C@H](CC(=O)NCCCN(C)C)C(=O)N2CCc3c([nH]c4cc(CCC(=O)N(C)C)ccc34)[C@]12C,-3,5.0*,/,14,-17
CCN1C(N(C)CCc2cccs2)=N[C@@H](c2ccccc2)C(C(=O)OC)=C1C,-2,1,1,9,-4
CCN(C(=O)CCN1C(=O)c2ccccc2S1(=O)=O)c1ccccc1,-1,7,5.7*,5,-18
CCCc1nc(C)cc(N2CCN(c3ccccc3)CC2)n1,-2,9.6*,0,8,-34
